# Pf growth 96h: Primary qHTS for delayed death inhibitors of the malarial parasite plastid, 96 hour incubation; P. falciparum luciferase reporter growth, 96 h; Potency, µM (highest dose often 28.7 µM), actives largely listed as inhibitors; 320,000 tested, 6.9% active
#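 P. falciparum expressing integrated firefly luciferase, in erythrocytes at 2% hematocrit, 0.05% parasitemia, incubated with compounds 96 h at 37 C, 5% CO2. Growth inhibition read as loss of luminescence; two-generation exposure targets delayed-death apicoplast inhibitors.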
# Cycloheximide cs: Cycloheximide Counterscreen for Small Molecule Inhibitors of Shiga Toxin | 300,000 tested, 12% active | cell reporter, cycloheximide protein synthesis inhibition counterscreen | AID 2314, 2010 | max response, %; in the data active means max response mostly above about 13%, no sharp cut-off; inactive means mostly below about 14%; further: read at 38.3 µM for the half of the compounds with a filed dose
# Pf growth 48h: Primary qHTS for delayed death inhibitors of the malarial parasite plastid, 48 hour incubation. P. falciparum luciferase growth in erythrocytes, 48 h. Potency, µM (highest dose often 28.7 µM), most hits filed as inhibitors. 310,000 tested, 5.9% active. AID 504832, 2011
#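 Read-out is firefly luciferase luminescence from an integrated reporter in P. falciparum, so falling signal marks reduced parasite growth. Infected erythrocytes were at 2% hematocrit and 0.1% parasitemia (final) in Albumax-supplemented RPMI 1640.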
# NS1 inh: qHTS Assay for Inhibitors of Influenza NS1 Protein Function. AID 2326, 2010. Potency, µM (doses to about 46.1 µM). 270,000 tested, 0.4% active; calls by dose curve; further: actives are rising curves; nearly all actives have a fitted effect of over 50% in size
#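 A cell-based growth assay was used: compounds that relieve NS1-induced slow growth of budding yeast raise OD600. Assay medium was yeast nitrogen base with ammonium sulphate and -URA supplement, pH 6.0, with 2% galactose.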
# Shiga toxin inh: A qHTS for Small Molecule Inhibitors of Shiga Toxin | 290,000 tested, 9.2% active | Vero cells, Shiga toxin protein synthesis inhibition reporter | inhibition, % at 38.7 µM | AID 2315, 2010; in the data active means inhibition mostly above about 28%, no sharp cut-off; inactive means mostly below about 43%
# Numbers stand for hits; n = inactive; u = inconclusive; x = no result shown. In the library only some 21% were active in any assay of this set; here they are far more common. Unless noted, the call rests on the fitted dose curve; in most records, active means well fitted inhibition curve with a large enough effect; inconclusive means small, poorly fitted or top-dose-only effect, or another doubt; inactive means no such curve, though single readings can be large or run the other way.
SMILES,Pf growth 96h,Cycloheximide cs,Pf growth 48h,NS1 inh,Shiga toxin inh
CNc1oc(-c2ccc(OCc3ccccc3)cc2)nc1C#N,x,23.9,n,n,n
Cc1ccc(Nc2nc(N3CCOCC3)nc(N3CCOCC3)n2)cc1,u,14,u,n,n
COc1ccc(-c2c[n+]3c(n2-c2ccc(C)cc2)CCCCC3)cc1,0.29µM,n,0.93µM,n,n
Cc1ccc(NC(=O)NCC2CC2(Cl)Cl)cc1 (stereo not given),n,31,n,n,125
O=C(OCC(=O)N1CCN(C(=O)c2ccco2)CC1)c1ccccc1,n,29,n,x,78
CCOC(=O)Cc1csc(NC(=O)c2ccc3c(c2)OCO3)n1,u,14.9,n,n,40.5
Cc1cccc(/C=N\Nc2cn[nH]c(=O)c2Cl)c1,n,16.4,n,n,35.9
COC(=O)Cn1cnc2c(cnn2-c2ccc(OC)cc2)c1=O,n,23,n,n,n
O=C(Nc1cccc(Cl)c1)NC1CC2CCC(C1)N2Cc1cccs1 (stereo not given),u,n,u,n,n
Cc1ccc(NC(=S)N2CCN(c3ccccc3F)CC2)c(C)c1,u,n,n,n,n
CCOc1ccc2nc(N(Cc3ccccc3)C(=O)CCNC(C)=O)sc2c1,u,30,n,n,51
COc1ccc(S(=O)(=O)CCC(=O)N2CCN(c3cccc(Cl)c3)CC2)cc1,u,n,n,n,n
C/C(CC(=O)Nc1ccc(C)c(Cl)c1)=N\NC(=O)Cc1cccs1,n,17,n,n,n
COC(=O)NC(=C(Cl)Cl)S(=O)(=O)c1ccccc1,u,81.8,u,n,128.2
CCOc1ccc(N2CC(NC(=O)c3cccc4ccccc34)CC2=O)cc1 (stereo not given),n,x,n,x,x
CC(C)C(=O)Nc1cccc(-c2cnc3ccccc3n2)c1,n,21,x,n,n
COc1ccccc1CNC(=O)CCCn1nc(C)n2ccnc2c1=O,n,n,n,n,n
CCOc1ccccc1NC(=O)CSc1nnc(-c2cccnc2)o1,n,x,n,x,x
NC(=O)C1CC(=O)N(c2ccc(OCc3ccc(Cl)cc3)cc2)C1 (stereo not given),n,49.6,n,n,78.9
Cc1ccc2cc(/C=N/NC(=O)c3ccc(F)cc3)c(Cl)nc2c1,n,n,n,x,n
COc1ccc(/C=N/n2c(=S)n(C)c3ccccc32)cc1OC,x,n,n,n,n
O=C(NCCCn1ccnc1)c1cc2cc([N+](=O)[O-])ccc2oc1=O,n,n,n,n,n
Cc1cc(C)n2nc(C(=O)N/N=C/c3cccc(Cl)c3)nc2n1,n,9.4,n,n,n
O=C(CCSc1nc(-c2ccc3c(c2)OCO3)cc(C(F)(F)F)n1)NCc1ccccc1,n,n,u,n,n
N#Cc1cc([N+](=O)[O-])ccc1NC(=O)COC(=O)CC1CCCC1,n,n,n,n,n
SMILES,Pf growth 96h,Cycloheximide cs,Pf growth 48h,NS1 inh,Shiga toxin inh
CCOc1ccc2oc(C(=O)OCC(=O)N3CC(C)OC(C)C3)c(C)c2c1 (stereo not given),u,x,n,x,x
CS(=O)(=O)c1nc(S(=O)(=O)c2ccc(Cl)cc2)c(N2CCCCC2)s1,n,n,u,n,n
CN1CCN(Cc2coc3c(Cl)cc(Cl)cc3c2=O)CC1,n,n,n,n,x
CN[C@H]1[C@@H](O)[C@@H](NC)[C@@H]2O[C@@]3(O)C(=O)C[C@@H](C)O[C@H]3O[C@H]2[C@H]1O,n,x,n,x,x
CCOC(=O)C1(Cc2cccc(OC)c2)CCN(Cc2cccnc2)CC1,n,35,n,n,99
O=C(COC(=O)c1ccc(Cl)c(S(=O)(=O)N2CCc3ccccc3C2)c1)Nc1ncc(Cl)cc1Cl,n,n,n,n,n
CC(=O)N(C)c1ccc(NC(=O)Cc2cccs2)cc1,n,18,n,n,x
N#Cc1nc(COc2ccccc2F)oc1NCCc1ccccc1,u,27,n,n,57
CN1CCN(CC(=O)N2CCn3c4c(c5cc(C6CCCCC6)ccc53)CCCC42)CC1 (stereo not given),u,n,7.38µM,n,n
CCn1nnnc1SCC(=O)Nc1ccc(F)cc1,n,n,n,n,n
CC(C)CC(=O)N1CCN(Cc2ccccc2[N+](=O)[O-])CC1,u,n,n,n,n
Cc1cnc(NC(=O)c2ccc(-c3ccc([N+](=O)[O-])cc3)o2)s1,6.6µM,x,u,x,x
O=C(N/N=C/c1cccc(OC2CSC2)c1)c1ccccc1O,n,26,u,n,n
COCCn1c(SCCCC(=O)c2ccc(Br)cc2)nnc1-c1ccncc1,13µM,n,x,n,n
Cc1oc2ccc(O)c(CN3CCOCC3)c2c1C(C)O (stereo not given),n,n,n,n,n

# Assay outcomes as filed in PubChem BioAssay.
